Experimental data reported in the supplement of paper PMC13380429.

Test system: Vero E6 infected with SARS-CoV-2
Assay: inhibition of SARS-CoV-2 cytopathic effect; higher = more antiviral protection, active = above 15
Conditions: 48 h

Measured: inhibition of SARS-CoV-2 cytopathic effect

CC(C)(C)C(=O)OCOC(=O)[C@@H]1N2C(=O)C[C@H]2S(=O)(=O)C1(C)C [sulbactam-pivoxil]
inactive: 1 nM -1.2% | 8.33 nM -4.28% | 100 nM -7.15% | 833.33 nM 5.91% | 10000 nM -2.18%

N#Cc1cccc(-c2nc(-c3cccnc3)no2)c1
inactive: 1 nM -1.62% | 8.33 nM 0.72% | 100 nM -0.15% | 833.33 nM -1.08% | 10000 nM 2.85%

CC1COc2c(N3CCN(C)CC3)c(F)cc3c(=O)c(C(=O)O)cn1c23 (stereo not given) [ofloxacin]
inactive: 1 nM 1.97% | 8.33 nM 0.365% | 100 nM 0.065% | 833.33 nM -0.975% | 10000 nM 1.25%

COc1cc2ncnc(Nc3cccc(Br)c3)c2cc1OC
inactive: 1 nM -2.89% | 8.33 nM -3.44% | 100 nM -2.56% | 833.33 nM -11.5%
active: 10000 nM 36.3%

O=C(CN1CCNCC1)NC1CCCCC1 [esaprazole]
inactive: 1 nM -1.96% | 8.33 nM -1.47% | 100 nM -0.45% | 833.33 nM -0.95% | 10000 nM -1.46%

CN(Cc1cc(Br)cc(Br)c1N)C1CCCCC1 [bromhexine]
inactive: 1 nM 0.85% | 8.33 nM 0.02% | 100 nM 2.7% | 833.33 nM 3.11% | 10000 nM 11.6%

Cc1cccc(OCC(O)CNC(C)(C)C)c1C (stereo not given) [xibenolol]
inactive: 1 nM -3.23% | 8.33 nM -1.82% | 100 nM -0.78% | 833.33 nM -1.76% | 10000 nM -5.66%

Nc1ccc2ncnc(NCCc3ccc(Oc4ccccc4)cc3)c2c1
inactive: 1 nM -1.24% | 8.33 nM 1.54% | 100 nM -1.53% | 833.33 nM 0.25% | 10000 nM -4.62%

O=C1c2ccccc2-c2n[nH]c3cccc1c23 [pyrazolanthrone]
inactive: 1 nM -4.36% | 8.33 nM 0.82% | 100 nM -1.61% | 833.33 nM -1.07% | 10000 nM -5.91%

CO[C@@]1(NC(=O)Cc2cccs2)C(=O)N2C(C(=O)O)=C(COC(N)=O)CS[C@@H]21 [cefoxitin]
inactive: 1 nM -0.07% | 8.33 nM -1.13% | 100 nM -0.89% | 833.33 nM 0.12% | 10000 nM 1.09%

NC(=O)Nc1sc(-c2ccc(F)cc2)cc1C(N)=O
inactive: 1 nM 1.14% | 8.33 nM -0.06% | 100 nM -0.35% | 833.33 nM -3.05% | 10000 nM -0.22%

Cl/C(=C\n1cncn1)c1ccc(Cl)cc1Cl [loreclezole]
inactive: 1 nM 0.42% | 8.33 nM -1.72% | 100 nM -2.63% | 833.33 nM -0.72% | 10000 nM -1.41%

Cc1cn2c(N)c(Cl)cc(C(=O)NCC3CCN(CC(C)C)CC3)c2n1
inactive: 1 nM 2.35% | 8.33 nM 1.24% | 100 nM 2.96% | 833.33 nM 3.33% | 10000 nM 0.75%

CN1Cc2c(N)cccc2C(c2ccccc2)C1 (stereo not given) [nomifensine]
inactive: 1 nM 0.22% | 8.33 nM 1.01% | 100 nM 2.41% | 833.33 nM 1.13% | 10000 nM 0.73%

CCOCCn1c(C2CCN(CCc3ccc(C(C)(C)C(=O)O)cc3)CC2)nc2ccccc21 [bilastine]
inactive: 1 nM -1.57% | 8.33 nM -0.88% | 100 nM -1.39% | 833.33 nM -1.14% | 10000 nM -0.38%

N[C@@H](C(=O)O)c1nn[nH]n1 (racemic) [tetrazol-5-yl-glycine-(RS)]
inactive: 1 nM -2.49% | 8.33 nM -1.1% | 100 nM 0.87% | 833.33 nM 1.56% | 10000 nM -1.13%

Clc1ccc(N/N=C(\c2ccccc2)c2ccccn2)nc1
inactive: 1 nM -0.45% | 8.33 nM -0.79% | 100 nM -1.98% | 833.33 nM 9.6%
active: 10000 nM 16.5%

Nc1nc(NC2CC2)c2ncn([C@H]3C=C[C@@H](CO)C3)c2n1
inactive: 1 nM -0.53% | 8.33 nM -0.06% | 100 nM 0.24% | 833.33 nM 0.84% | 10000 nM 0.33%

Cc1ccc(C(C)C)c(O)c1 [thymol]
inactive: 1 nM 2.55% | 8.33 nM -2.55% | 100 nM -2.75% | 833.33 nM -1.48% | 10000 nM -1.32%

COC[C@@H](NC(C)=O)C(=O)NCc1ccccc1 [Lacosamide]
inactive: 1 nM -11.7% | 8.33 nM -10.6% | 100 nM -8.79% | 833.33 nM -10.4% | 10000 nM -12.7%
